Screening data from PubChem BioAssay.
Most compounds without a hit are left out; they make up all but 4.3% or so of the library.
DRD3 agonist – agonists of human D3 dopamine receptor; P35462; D3R DiscoveRx beta-arrestin cells, luminescence, 90 min; max activation, %; 410,000 compounds, 0.58% hits; in the data active = max activation above about 30%
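Agonist mode: compounds and dopamine controls were applied to plated cells for 90 min at 37 degrees C after an overnight attachment at 1500 cells/well. Luminescent read-out followed 30 - 60 minutes at room temperature with DiscoveRx detection reagent.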
GLP-1R inv ag – GLP-1 receptor (human) inverse agonism; HEK293 GLP-1R CRE-luciferase, luminescence, 24 h; GLP-1R form is constitutively active; Potency, µM (doses to about 38.3 µM), actives largely listed as inhibitors; 410,000 compounds, 1.6% hits; AID 624417; also: nearly all actives have a fitted effect of over 55% in size
Target sequence (P43220 whole entry, looked up): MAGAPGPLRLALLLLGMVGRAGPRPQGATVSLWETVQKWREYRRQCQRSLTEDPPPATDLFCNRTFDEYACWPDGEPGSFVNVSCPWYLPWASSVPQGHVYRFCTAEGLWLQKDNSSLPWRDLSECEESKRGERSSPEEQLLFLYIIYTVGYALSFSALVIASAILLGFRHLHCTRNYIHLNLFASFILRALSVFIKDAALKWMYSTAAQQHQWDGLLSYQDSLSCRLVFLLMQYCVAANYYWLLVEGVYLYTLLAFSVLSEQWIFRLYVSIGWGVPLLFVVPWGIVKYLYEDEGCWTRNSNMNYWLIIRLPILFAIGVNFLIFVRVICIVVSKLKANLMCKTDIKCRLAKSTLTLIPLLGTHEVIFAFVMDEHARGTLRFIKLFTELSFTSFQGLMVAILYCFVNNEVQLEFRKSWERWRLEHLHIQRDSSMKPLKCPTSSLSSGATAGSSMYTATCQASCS
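HEK293 cells stably co-expressing constitutively active GLP-1R and a cAMP-responsive luciferase reporter were seeded in DMEM with 10% Nu serum, given compounds after 12 h, and incubated 24 h at 37 deg C. Luminescence was then read.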
DRD3 antagonist – antagonists of human D3 dopamine receptor; D3R cells, DiscoveRx beta-arrestin luminescence, antagonist mode; stronger effect = lower value; P35462; 360,000 compounds, 2.5% hits; max response, negative = inhibition, %; in the data active = max response below about -50%; inconclusive = no clear call, values can overlap the other calls
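Cells expressing the human receptor were seeded at 1500 cells/well, incubated overnight at 37 degrees C in 5% CO2, then exposed to library compounds with dopamine controls for 90 minutes at 37 degrees C before luminescent detection.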
GLP-1R agonist – activates the human GLP-1 receptor; P43220; HEK293 GLP-1R CRE-luciferase, luminescence, 4-6 h; cells express a hypersensitive GLP-1R form; Potency, µM (titrated, usually from 45.6 µM), usual class: activators; 380,000 compounds, 0.007% hits; AID 624172
Hits are given with their value; n = inactive; u = inconclusive; x = no result given. Unless noted, calls follow the shape of the dose curve; as a rule, active = well fitted curve in the direction sought with a large enough effect; inconclusive = small, poorly fitted or top-dose-only effect, or another doubt; inactive = no such curve, though single readings can be large; an effect the other way counts as inactive or inconclusive.

SMILES	DRD3 agonist	GLP-1R inv ag	DRD3 antagonist	GLP-1R agonist
Cn1c(=O)oc2ccccc2c1=O	n	n	n	n
CN(C)CC(C(=O)c1ccccc1)c1ccccc1 (centres undefined)	n	n	-51	n
N#C/C(=C\c1ccc(Cl)cc1)C(=O)NCC1CCCO1 (centres undefined)	n	n	x	x
O=C1C(Cc2ccccc2)Nc2ncnc(N3CCCCC3)c2N1Cc1ccc(Br)cc1 (centres undefined)	n	u	-98.5	n
CC1=Nc2cc(C(=O)NCCc3ccc(Cl)cc3)ccc2Sc2c(C)ccc(C)c21	n	2.8µM	x	n
NS(=O)(=O)c1ccc(CCNC(=O)Cn2c(-c3cccs3)cc3ccccc32)cc1	n	n	x	x
CN1C[C@@H]2C(c3ccc(C(F)(F)F)cc3)C3(c4ccc(C#N)cc4)CC2(C3)[C@H]1c1ccccc1 (some centres undefined)	n	10µM	n	n
O=C(CCl)N(c1ccccc1)C1CCCCC1	n	u	-65.4	n
CC1CCN(c2ccc(-c3cccc(NC(=O)c4ccco4)c3)nn2)CC1	n	11.2µM	n	n
CN(c1ccccc1)S(=O)(=O)c1ccc(NC(=O)c2nc(S(C)(=O)=O)ncc2Cl)cc1	n	u	-108	n
CNC(=O)CSc1nnc(NC(=O)Nc2ccccc2)s1	n	n	x	x
COc1cccc(NC(=O)c2ccc(-c3nc(COc4ccccc4)c(C)o3)cc2)c1	61.6	n	x	x
CC1CCC(NC(=O)c2ccc(CS(=O)(=O)c3c(Cl)cccc3Cl)o2)CC1 (centres undefined)	n	u	x	x
CCCNC(=O)C1CCC(Cn2c(=O)c3sccc3n(Cc3cccc(OC)c3)c2=O)CC1 (centres undefined)	n	n	x	x
O=C1CN(S(=O)(=O)c2cc(Br)ccc2Br)CCN1	n	n	n	n
CC1(c2ccc3ccccc3c2)NC(=O)N(CC(=O)N2CCN(c3ccccc3O)CC2)C1=O (centres undefined)	n	11.2µM	n	n
CC1N=C2c3ccccc3N=C(SCC(=O)NCc3ccc(Cl)cc3)N2C1=O (centres undefined)	n	n	x	x
COc1nc(-c2ccccc2)ccc1-c1noc(-c2ccco2)n1	n	n	n	n
CCC(CC)c1nn2c(=O)cc(COc3ccc(NC(=O)c4ccccc4Cl)cc3)nc2s1	n	n	x	n
O=C(c1ccccc1Br)N(Cc1ccco1)Cc1ccco1	n	u	x	x
CCCCOc1ccc(Cn2c(=O)sc3ccccc32)cc1OC	n	u	x	x
O=C(CN1C(=O)COc2ccc(S(=O)(=O)N3CCCC3)cc21)NCCc1ccc(Cl)cc1	n	n	x	x
COc1ccccc1NS(=O)(=O)c1ccc(-c2cc(C)no2)s1	51	u	n	n
COc1cc(OC)c(CNC2CCCCCC2)cc1Br	n	n	-62	n
Cc1ccccc1Cn1c(=O)n(Cc2ccc3c(c2)OCO3)c(=O)c2oc3ccccc3c21	n	n	x	x
SMILES	DRD3 agonist	GLP-1R inv ag	DRD3 antagonist	GLP-1R agonist
CCc1nnc(NC(=O)CSc2nnc(C(C)NC(=O)c3ccccc3)n2C)s1 (centres undefined)	n	n	n	n
CCc1cc2c(cc3c(=O)n(CC(=O)N4CCC(C)CC4)nc(CC)n32)s1	n	n	x	x
CCCN(CCC)CCNC(=O)C1CC(=O)N(c2ccc(OC)cc2)C1c1ccc(OC)cc1 (centres undefined)	n	n	n	n
Fc1ccc(Nc2nc(SCc3ccccc3F)nc3ccccc23)cc1	n	u	x	x
CC(C)C[C@@H](CN)NC(=O)c1nc[nH]c1C(=O)N[C@@H](Cc1c[nH]c2ccccc12)C(=O)CNC[C@H](C)NC(=O)c1nc[nH]c1C(=O)N[C@@H](CC(=O)O)C(=O)O	n	n	-53	n
C[C@H]1NCc2cc(-c3ccc4c(=O)c(C(=O)O)cn(C5CC5)c4c3OC(F)F)ccc21	n	x	x	n
CC(C)N1C(=O)S/C(=C\c2ccc(-c3ccc(Cl)c(C(=O)O)c3)o2)C1=O	n	n	u	n
CC(C)C1N=C(c2ccc3c(c2)OCO3)CC(c2ccccc2O)N1 (centres undefined)	n	11µM	n	n
O=C(NNC(=S)Nc1cccc(C(F)(F)F)c1)c1cccc(Cl)c1	44.2	n	n	n
COc1ccccc1N1CCN(CCN(C(=O)C2CCCCC2)c2ccccn2)CC1	n	n	-85	n
CCOc1ccc(-c2nc3c(c(SCC(=O)N4CCCCC4)n2)Cc2cc(C)ccc2O3)cc1	n	n	x	x
O=C(CCCN1C(=O)/C(=C/c2ccccc2Cl)SC1=S)N1CCCC1	n	10µM	n	n
O=S(=O)(c1ccc(F)cc1)N1CCN(CCOc2ccccc2)CC1	n	n	u	n
COC(=O)c1cc(=O)n(-c2ccc(F)cc2)c(=Nc2ccc(F)cc2)s1	n	4.5µM	u	n
OCC1(CCc2ccccc2)CCCN(C/C=C/c2ccccc2)C1 (centres undefined)	n	u	-68.2	n
CCOc1ccc(-c2[nH]ncc2Oc2ccccc2OCC)c(O)c1	n	u	n	n
Fc1ccc(COc2ccc(Br)cc2CNCc2ccncc2)cc1	n	u	u	n
CCc1n[nH]c(=S)n1/N=C/c1cc(OC)cc([N+](=O)[O-])c1O	n	n	-94	n
CC(C)CCNC(=O)C1CCN(C(=O)N2CCOc3ccc(Cl)cc32)CC1	n	n	x	x
O=C(CN1C(=O)C(c2ccc(F)cc2)=NC12CCCC2)Nc1ccc(F)cc1	n	u	n	n
CC(C)(C)n1nnnc1C(c1cccnc1)N(Cc1ccccc1)Cc1ccco1 (centres undefined)	n	n	n	n
Nc1nccc(-c2ccc(-n3cccc3)cc2)n1	n	n	n	n
CCC(=O)N1CCc2cc(S(=O)(=O)Nc3cc(C)ccc3OC)ccc21	n	n	x	n
COc1ccc(NC(=O)CN2CCC(C(=O)c3ccc(C)cc3)CC2)c(OC)c1	n	u	-71	n
Cc1cccc(C)c1NC(=O)CC12CCCN1CCC2	n	x	x	n
SMILES	DRD3 agonist	GLP-1R inv ag	DRD3 antagonist	GLP-1R agonist
Cc1cccc(N2CCN(CC(O)COc3ccccc3)CC2)c1 (centres undefined)	n	u	-70.6	n
COc1ccc(Cl)cc1C(=O)NCCN(C)C	n	n	-71.8	n
COc1cccc(F)c1C(C[N+](=O)[O-])c1c(N)n(C)c(=O)n(C)c1=O (centres undefined)	n	3.2µM	n	n
Cc1ccc(CNC(=O)CCCCCn2c(=O)c3sccc3n(CC(=O)N(C)c3ccccc3)c2=O)cc1	n	n	x	x
Clc1ccc(OC2CCN(Cc3nc(CC4CC4)no3)CC2)cc1	n	2µM	n	n
COc1ccc(S(=O)(=O)N(C)C)cc1NCC(=O)Nc1ccc(Br)c(C)c1	n	11µM	n	n
O=c1c2ccccc2[nH]c(=S)n1CCN1CCc2ccccc2C1	n	u	-90	n
CC1CCN(CCCCOc2ccccc2[N+](=O)[O-])CC1	n	n	-83	n
Oc1c(CN2CCc3ccccc3C2)cc(Cl)c2cccnc12	n	u	-139	n
